Source: PubChem BioAssay AID651789 (National Center for Advancing Translational Sciences (NCATS), 2012)
Records with an inconclusive call do not appear. Calls of active or inactive are those of the source. Calls follow the shape of the dose curve; as a rule, active = well fitted inhibition curve with a large enough effect; inconclusive = small, poorly fitted or top-dose-only effect; inactive = no such curve, though single readings can be large or run the other way.

Test: Acumen qHTS Assay for Inhibitors of the mTORC1 Signaling Pathway in WT MEF Cells: Hit Validation; also: nearly all actives have a fitted effect of over 60% in size;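 as to activity change, negative = inhibition: phospho-rpS6 Ser235/236 immunofluorescence normalised to propidium iodide cell stain; percent of cells above a cutoff set by 7.5 nM rapamycin treated wells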
Conditions: Acumen imaging; series mostly up to 37.3 µM; activity change, negative = inhibition: at the top concentration
Procedure, shortened: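 Read-out is immunofluorescent phospho-rpS6 (Ser235/236) normalised to PI-stained cell number, reported as % active cells using a 7.5 nM rapamycin threshold. Cells: WT or Tsc2-/-, p53-/- MEFs, compound-exposed 24 h at 37C; PI count also tracks viability.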
Potency is read from the fitted curve at half-maximal effect.

Row | SMILES | activity change, negative = inhibition | Potency
1 | COc1ccccc1C1C=C(c2ccc(Cl)cc2)Nc2nc(-c3ccc(Cl)cc3)nn21 (stereo not given) | -2.29% (inactive) | –
2 | Cc1ccc(C)c(S(=O)(=O)NCC(c2ccco2)S(=O)(=O)c2ccc(F)cc2)c1 (stereo not given) | 1.81% (inactive) | –
3 | COc1ccc(-n2ncc3c(NCCCOC(C)C)ncnc32)cc1 | -9.78% (inactive) | –
4 | COc1ccc(CCN(C)CCCC(C#N)(c2ccc(OC)c(OC)c2)C(C)C)cc1OC (stereo not given) | 2.34% (inactive) | –
5 | CCOc1ccc(CC(=O)NC2CC(=O)N(c3ccc4c(c3)OCCO4)C2)cc1 (stereo not given) | 38.6% (inactive) | –
6 | Cc1ccc(C)c(NC(=O)c2nc(S(=O)(=O)Cc3ccc(F)cc3)ncc2Cl)c1 | – | 2.33 µM (active)
7 | Cc1cc(C)c(/C=C2\C(=O)Nc3ccccc32)[nH]1 | – | inactive
8 | CC/C(=C(\c1ccccc1)c1ccc(OCCN(C)C)cc1)c1ccccc1 | -13.2% (inactive) | –
9 | Cc1cccc(Nc2ncc(NC(=O)c3cccc(F)c3)c(Nc3cccc(C)c3)n2)c1 | – | 5.85 µM (active)
10 | COc1ccc2c(CNCCc3cccs3)c(C(=O)O)n(Cc3ccc(F)cc3Cl)c2c1 | -2.41% (inactive) | –
11 | COc1ccc(N2CC(c3nc(-c4cc(OC)c(OC)c(OC)c4)no3)CC2=O)cc1Cl (stereo not given) | -13% (inactive) | –
12 | COc1ccc(S(=O)(=O)N(Cc2nc(-c3cccc(C)c3)no2)C2CCCCC2)cc1 | 7.2% (inactive) | –
13 | CCn1c(CN2CCC(C)CC2)nc2cc(NC(=O)c3ccccc3[N+](=O)[O-])ccc21 | -4.58% (inactive) | –
14 | Cc1ccccc1CS(=O)(=O)c1ncc(Cl)c(C(=O)Nc2nnc(C(C)C)s2)n1 | – | 11.7 µM (active)
15 | O=C(Nc1ccc(-c2cc(C(F)(F)F)nn2-c2ccccc2)cc1)c1cccc(F)c1 | -23.2% (inactive) | –
16 | CCc1ccc(NC(=O)Cn2c(=O)n(-c3ccc(OC)cc3)c(=O)c3ccc(C(=O)NCc4ccc(C)cc4)cc32)cc1 | – | 10.4 µM (active)
17 | COc1cc(CN(C(=O)COc2ccc(C)c(C)c2)c2ccccn2)cc(OC)c1OC | -74.2% (inactive) | –
18 | COc1ccc(NC(=O)CSc2nc3ccccc3nc2N2CCC(C)CC2)cc1 | 13.7% (inactive) | –
19 | Cc1ccc(-n2ncc(C(=O)NCCCN3CCc4ccccc4C3)c2C2CCN(C(=O)OC(C)(C)C)CC2)c(C)c1 | 44.2% (inactive) | –
20 | CCOc1ccccc1NC(=O)CN1C(=O)C(=O)c2ccccc21 | 13.2% (inactive) | –

Row | SMILES | activity change, negative = inhibition | Potency
21 | Cc1ccc2nc(-c3cccc(NC(=O)c4cccc5ccccc45)c3)oc2c1 | 47.2% (inactive) | –
22 | CCCN1C(=O)C(Cc2nc3ccccc3c(=O)n2CC)c2cc(Br)ccc21 (stereo not given) | 59.6% (inactive) | –
23 | CCOc1cc(C(=O)Nc2ccc(-c3cn4cccnc4n3)cc2)cc(OCC)c1OCC | 29.8% (inactive) | –
24 | Cc1ccc(Nc2nnc(-c3ccc(C)c(S(=O)(=O)N4CCOCC4)c3)c3ccccc23)c(C)c1 | -0.763% (inactive) | –
25 | CCCCOc1cccc(C(=O)N2CCN(CCc3ccncc3)CC2)c1 | 39.3% (inactive) | –
26 | CCc1ccc(-c2nc(CSCC(=O)NCc3ccc(C)cc3)c(C)o2)cc1 | 34.2% (inactive) | –
27 | CCCSc1ncc(Cl)c(C(=O)Nc2ccc(S(=O)(=O)N3CCCCC3C)cc2)n1 (stereo not given) | -12% (inactive) | –
28 | O=C(NCc1ccccc1Cl)C(=O)NCC(c1cccs1)S(=O)(=O)c1cccs1 (stereo not given) | -22.4% (inactive) | –
29 | COc1ccc(-c2nc(CCNC(=O)c3c(F)cccc3Cl)cs2)cc1 | 2.92% (inactive) | –
30 | CCSc1oc(-c2ccc(F)cc2)nc1S(=O)(=O)c1ccc(C)cc1 | -16.5% (inactive) | –
31 | CCC1=Nc2cc(C(=O)NC3CCCC3)ccc2Sc2ccc(Cl)cc21 | – | 2.07 µM (active)
32 | CCOc1ccccc1NC(=O)Cn1c(=O)n(CCC(=O)NCc2ccc3c(c2)OCO3)c(=O)c2ccccc21 | 3.05% (inactive) | –
33 | COc1cccc(C2CC(=O)Nc3cc4c(cc32)OCCO4)c1OC (stereo not given) | 10.7% (inactive) | –
34 | Cc1cc(C)c2oc(-c3cccc(NC(=O)COc4ccc([N+](=O)[O-])cc4)c3)nc2c1 | 1.31% (inactive) | –
35 | Cc1cccc(CS(=O)(=O)c2ncc(Cl)c(C(=O)Nc3nnc(C(C)C)s3)n2)c1 | – | 14.7 µM (active)
36 | COc1cc2ncnc(Nc3ccc(F)c(Cl)c3)c2cc1OCCCN1CCOCC1 | -26.5% (inactive) | –
37 | CCc1ccc(NC(=O)CSc2nccn2C2CCCC2)cc1 | 17.4% (inactive) | –
38 | CS(=O)(=O)CCNCc1ccc(-c2ccc3ncnc(Nc4ccc(OCc5cccc(F)c5)c(Cl)c4)c3c2)o1 | 1.69% (inactive) | –
39 | COc1ccc(S(=O)(=O)N(CCc2ccccc2)CC(=O)Nc2cccc(OC)c2)cc1 | 3.05% (inactive) | –
40 | Cc1ccccc1C(=O)N1CCN(CCc2ccccn2)CC1 | 3.82% (inactive) | –
